# Experimental data as given in the supplement of paper PMC6555819.
# What was measured:
# Assay in all cases: PBM binding z-score (relative to random genomic background probes); higher = stronger binding; sequences stand for … in GC…GCGATTGACAGCGTAGAATGAAGG
# [1] = tested on: PPARg:RXRa DBDmut IVT, anti-RXR (DBD mutation: RXRa K156A/R161A, NR concentration 270 nM, RXRa partner concentration 90 nM)
# How it was run: (§1)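 Binding buffer was PBS pH 7.4 with 2% milk, 0.02% Triton X-100, 1 mM DTT, 0.2 mg/mL BSA and 0.4 mg/ml salmon testes DNA. In it, ligand-free nuclear receptor dimers were incubated 1 h on custom Agilent 4×180K protein-binding microarrays carrying double-stranded probes. Antibodies against each partner (one per run) detected binding, and z-scores were calculated against random background probes after regression normalization of scanned fluorescence.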
# [2] = tested on: PPARg:RXRa IVT, anti-PPARg (NR concentration 270 nM, RXRa partner concentration 90 nM)
# How it was run: as §1
# [3] = tested on: PPARg DBDmut:RXRa IVT, anti-PPARg (DBD mutation: PPARg1 K132A/R137A, NR concentration 270 nM, RXRa partner concentration 90 nM)
# How it was run: as §1
# [4] = tested on: PPARg DBDmut IVT, anti-PPARg (DBD mutation: PPARg1 K132A/R137A, NR concentration 270 nM)
# How it was run: as §1
# [5] = tested on: PPARg homodimer (NR concentration 180 nM)
# How it was run: as §1
# [6] = tested on: PXR:RXRa (NR concentration 270 nM, RXRa partner concentration 90 nM)
# How it was run: as §1
# [7] = tested on: PXR homodimer (NR concentration 270 nM)
# How it was run: as §1
# [8] = tested on: RARa:RXR (NR concentration 270 nM, RXRa partner concentration 90 nM)
# How it was run: as §1
# [9] = tested on: RARa homodimer (NR concentration 270 nM)
# How it was run: as §1
# [10] = tested on: RARb:RXRa (NR concentration 270 nM, RXRa partner concentration 90 nM)
# How it was run: as §1
# [11] = tested on: RARb homodimer (NR concentration 270 nM)
# How it was run: as §1
# [12] = tested on: RARg homodimer (NR concentration 270 nM)
# How it was run: as §1
# [13] = tested on: RXRa DBDmut IVT, anti-RXR (DBD mutation: RXRa K156A/R161A, NR concentration 90 nM)
# How it was run: as §1
# [14] = tested on: THRa:RXRa (NR concentration 90 nM, RXRa partner concentration 90 nM)
# How it was run: as §1
# [15] = tested on: THRa homodimer (NR concentration 90 nM)
# How it was run: as §1
# [16] = tested on: VDR homodimer (NR concentration 270 nM)
# How it was run: as §1
# [17] = tested on: RXRa homodimer (NR concentration 180 nM)
# How it was run: as §1
sequence,measurement,setting,value
CCTTACGGGTCTAGGTTATAGCACGGGTGGTACG,PBM binding z-score,[1],-0.763
same,PBM binding z-score,[2],0.098
same,PBM binding z-score,[3],-1.1
same,PBM binding z-score,[4],-0.738
same,PBM binding z-score,[5],-0.385
same,PBM binding z-score,[6],-0.387
same,PBM binding z-score,[7],-0.0571
same,PBM binding z-score,[8],0.0446
same,PBM binding z-score,[9],-0.0691
same,PBM binding z-score,[10],0.467
same,PBM binding z-score,[11],0.113
same,PBM binding z-score,[12],0.0918
same,PBM binding z-score,[13],-1.08
same,PBM binding z-score,[14],0.109
same,PBM binding z-score,[15],0.173
same,PBM binding z-score,[16],-0.202
TGTCAAAGCTCAAAGGTAACGTAAGTATCCACAC,PBM binding z-score,[1],-0.538
same,PBM binding z-score,[2],0.996
same,PBM binding z-score,[3],0.525
same,PBM binding z-score,[4],0.434
same,PBM binding z-score,[5],-0.0175
same,PBM binding z-score,[6],0.078
same,PBM binding z-score,[7],-0.43
same,PBM binding z-score,[8],0.683
same,PBM binding z-score,[9],-0.12
same,PBM binding z-score,[10],0.692
same,PBM binding z-score,[11],0.284
same,PBM binding z-score,[12],0.498
same,PBM binding z-score,[13],-1
same,PBM binding z-score,[17],0.764
same,PBM binding z-score,[14],1.25
same,PBM binding z-score,[15],-0.706
same,PBM binding z-score,[16],-0.613
ATCGAAAGGTCGAGGAGGTGAGTATACACCGTTT,PBM binding z-score,[1],0.255
same,PBM binding z-score,[2],1.9
same,PBM binding z-score,[3],1.49
same,PBM binding z-score,[4],0.557
same,PBM binding z-score,[5],1.47
same,PBM binding z-score,[6],2.86
same,PBM binding z-score,[7],0.184
same,PBM binding z-score,[8],3.41
same,PBM binding z-score,[9],0.666
same,PBM binding z-score,[10],3.94
same,PBM binding z-score,[11],2.92
same,PBM binding z-score,[12],4.23
same,PBM binding z-score,[13],0.868
same,PBM binding z-score,[17],4.21
same,PBM binding z-score,[14],2.85
same,PBM binding z-score,[15],-0.12
same,PBM binding z-score,[16],0.435
ATCGAAACGTCGTGAGGTGAGTATACAGAAAGGC,PBM binding z-score,[1],-0.959
same,PBM binding z-score,[2],0.149
same,PBM binding z-score,[3],1.07
same,PBM binding z-score,[4],-0.047
same,PBM binding z-score,[5],-0.199
same,PBM binding z-score,[6],-0.306
same,PBM binding z-score,[7],-0.433
same,PBM binding z-score,[8],0.0512
same,PBM binding z-score,[9],-0.494
same,PBM binding z-score,[10],-0.0846
same,PBM binding z-score,[11],-0.153
same,PBM binding z-score,[12],0.49
same,PBM binding z-score,[13],-0.879
same,PBM binding z-score,[17],0.393
same,PBM binding z-score,[14],1.63
same,PBM binding z-score,[15],0.771
same,PBM binding z-score,[16],-0.417
